Hit rate of the full screen: of about 410,000 compounds, about 6,400 (1.6%) were called active. Where a call stands in place of a potency, no number is given. Roughly 20% stayed inconclusive and do not appear here. Calls follow the shape of the dose curve; as a rule, active = well fitted inhibition curve with a large enough effect; inconclusive = small, poorly fitted or top-dose-only effect; inactive = no such curve, though single readings can be large or run the other way. Only a selection was taken, and actives are over-represented in it overall.
Potency is read from the fitted curve at half-maximal effect.

Chain of Glucagon-like peptide 1 receptor (Homo sapiens) (P43220 whole entry, looked up): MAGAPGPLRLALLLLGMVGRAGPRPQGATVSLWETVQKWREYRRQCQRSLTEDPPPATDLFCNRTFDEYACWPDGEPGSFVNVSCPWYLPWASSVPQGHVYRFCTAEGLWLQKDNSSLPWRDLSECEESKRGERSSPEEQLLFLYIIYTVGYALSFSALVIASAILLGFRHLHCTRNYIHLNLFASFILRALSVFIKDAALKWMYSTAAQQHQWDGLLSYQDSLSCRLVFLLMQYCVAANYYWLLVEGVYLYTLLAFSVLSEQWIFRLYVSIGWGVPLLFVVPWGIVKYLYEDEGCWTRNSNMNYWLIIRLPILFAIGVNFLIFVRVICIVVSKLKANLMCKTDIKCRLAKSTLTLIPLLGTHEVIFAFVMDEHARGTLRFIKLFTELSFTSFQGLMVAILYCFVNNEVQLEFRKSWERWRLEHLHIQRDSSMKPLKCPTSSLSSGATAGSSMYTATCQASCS

The target of the experiment is Glucagon-like peptide 1 receptor (Homo sapiens) (UniProt P43220). As to the kind of experiment: qHTS of GLP-1 Receptor Inverse Agonists (Inhibition Mode). Also: nearly all actives have a fitted effect of over 55% in size. To be noted: HEK293 GLP-1R CRE-luciferase, luminescence, 24 h, GLP-1R form is constitutively active; series mostly up to 38.3 µM. Put shortly:
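Assay principle: reduced luminescence from a cAMP-responsive reporter in HEK293 cells co-expressing a constitutively active GLP-1R. Conditions: 24 hr compound incubation, 37 deg C, 5% CO2.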
Regarding `COc1ccc(/C=C/C(=O)Nc2ccc(C34CC5CC(CC(O)(C5)C3)C4)cc2)cc1OC`, the Potency entry was “inactive”. The value for `CC(=O)C1=CCC(c2ccccc2)N(S(=O)(=O)c2ccc(C)cc2)C1` (configuration not stated) was “inactive”; that for `Cc1ccc(CNC(=O)CN2CCN(Cc3ccc(Cl)cc3)C2=O)cc1` was 7.94 µM (active). The value for `CS(=O)(=O)N(CC(=O)N1CCc2ccccc2C1)c1ccc(Br)cc1` was “inactive”. The value for `Nc1nc2c(ncn2[C@@H]2O[C@H](CNCc3ccc(OCCCN4CCOCC4)cc3)[C@@H](O)[C@H]2O)c(=O)[nH]1` was “inactive”; that for `COc1ccc(S(=O)(=O)N(C)C)cc1NC(=O)COC(=O)c1n[nH]c2ccccc12` was “inactive”; that for `CC(=O)c1ccc(NC(=O)CCc2nc(-c3ccc(C)cc3)no2)cc1` was “inactive”.

On to `CCN1CCN(CCCCOc2ccccc2F)CC1`, for which the Potency entry was “inactive”.

Consider `Cc1ccc2sc(N(CCN(C)C)C(=O)/C=C/c3cccs3)nc2c1C`, for which the Potency result was “inactive”.

Take `COC(=O)c1sccc1S(=O)(=O)N(CC(=O)Nc1ccc(C)c(F)c1)c1ccc(C)c(C)c1`: the Potency is 8.91 µM (active). The value for `COc1ccc(C(C)C)cc1-c1ccc2nncn2c1` was “inactive”; that for `COc1cc(C=NC2CCCCC2)ccc1O` was “inactive”.

Turning to `CC1=C(C(=O)N2CCOCC2)CC(CC(=O)NCC2CCCCC2)C(=O)N1Cc1ccc(F)cc1` (configuration not stated), the Potency result was “inactive”.

On to `COC(=O)[C@H]1[C@H]2C[C@H]3c4[nH]c5ccccc5c4CCN3C[C@@H]2CC[C@@H]1O`, for which the Potency entry was “inactive”.

`c1ccc2c(CNn3cnnc3)cccc2c1`: the Potency result is “inactive”.

Regarding `CC1(C(=O)NS(=O)(=O)c2cccc(F)c2)CCN1C(=O)Cc1cc(F)ccc1F` (configuration not stated), the Potency entry was “inactive”. The value for `CCOc1ccc(/C=N/NC(N)=S)cc1` was “inactive”; that for `CC1=C(C(=O)N2CCOCC2)CC(CC(=O)NCc2cccc3ccccc23)C(=O)N1CCC1=CCCCC1` (configuration not stated) was “inactive”; that for `CC(C)(C)OC(=O)N1CCN(C(=O)c2[nH]c(C(F)(F)F)nc2-c2ccccc2)CC1` was “inactive”. With `C=CCN1CCN(c2ccncc2S(=O)(=O)N2CCN(C)CC2)CC1` the entry was “inactive”.

As to `C[C@@H]1CN([C@H](C)CO)C(=O)CCCn2nncc2CO[C@@H]1CN(C)C(=O)OCc1ccccc1`, the Potency entry is “inactive”.

For the compound `COc1cc2c(=O)n(C)c3ccccc3c2cc1OC`, the Potency result is “inactive”.

On to `COc1ccc(Cl)cc1NC(=O)CN(C)C(=O)c1cn(-c2ccccc2)nc1-c1cccs1`, for which the Potency entry was “inactive”. The value for `Cc1ccc(Cn2cc(CN3CC(N4CCN(C)CC4)CS3(=O)=O)nn2)cc1` (configuration not stated) was “inactive”. Regarding `CCOC(=O)C1(CCOc2ccccc2)CCN(Cc2cc(OC)cc(OC)c2)CC1`, the Potency is 10 µM (active).

Take `CCN(CC)c1ncnc2c1ncn2[C@H]1CN(Cc2cccs2)C[C@@H](CO)O1`: the Potency entry was “inactive”. The value for `CCCC(=O)C1CCN(Cc2ccccc2)CC1` was “inactive”; that for `CC(=O)N1Cc2cc(C(=O)NCc3cccc(F)c3)nc(-c3cccc(C4=CCCC4)c3)c2[C@H]1CCO` was “inactive”. With `CCc1ccc(C(=O)NNC(=O)C2CCN(c3ncnc4sc(C)c(C)c34)CC2)cc1` the figure was 10 µM (active). As for `CC(C)n1cnc2c(Nc3cccc(Cl)c3)nc(N(CCO)CCCO)nc21`, the Potency was 10 µM (active). The value for `CC(=O)c1cccc(-c2cnc3c(NC=O)cc(-c4ccccc4Oc4ccccc4)cn23)c1` was “inactive”; that for `COc1ccc(NC(=O)CSc2nccn2Cc2ccc3c(c2)OCO3)cc1` was “inactive”. With `Cc1ccc(C)c(NC(=O)CN(C)C(=O)COc2ccc3ccccc3c2)c1`, the Potency result is “inactive”.

`Cc1ccccc1C(OCC(O)CN1CCCCC1CCO)c1ccccc1` (configuration not stated): the Potency was 10 µM (active). The value for `Cc1cccc(C)c1NC(=O)CNC(=O)c1ccc(N2CCOCC2)c([N+](=O)[O-])c1` was “inactive”; that for `COc1cc(C(=O)N2CCOC23CCN(Cc2ccccc2)CC3)cc(OC)c1OC` was “inactive”.

Regarding `COc1ccc(CN2C(=O)C(CC(=O)NCCN3CCOCC3)CC(C(=O)N(C(C)C)C(C)C)=C2C)cc1` (configuration not stated), the Potency result is “inactive”.

`COc1ccc([C@H]2N[C@]3(CCCN(CC4CCCCC4)C3=O)[C@H]3C(=O)N(C)C(=O)[C@@H]23)cc1`: the Potency result is “inactive”. With `CCn1ccnc1CN1CCCC(C(=O)c2ccc3c4c(cccc24)CC3)C1` (configuration not stated) the figure was 11.2 µM (active); with `CCC(Oc1ccccc1)C(=O)OCC(=O)Nc1c(C)nn(-c2ccccc2)c1C` (configuration not stated), “inactive”; with `C[C@@H]1CN([C@H](C)CO)C(=O)CCCn2cc(nn2)CO[C@H]1CN(C)S(C)(=O)=O`, “inactive”. With `Cc1cccc(-c2noc(-c3ccc(F)cc3)n2)c1` the entry was “inactive”; with `Cc1c(Cl)cccc1NC(=S)NCc1ccc2c(c1)OCO2`, “inactive”. With `CC(C)C[C@H]1CN([C@@H](Cc2ccccc2)CN2CCC[C@@H]2CN2C(=O)C(=O)NC[C@@H]2Cc2ccc(O)cc2)C(=O)C(=O)N1CCc1ccccc1` the entry was “inactive”. With `COc1ccc(C2=Nc3ccccc3NC(=O)C2N(C(=O)c2cc3ccccc3[nH]2)c2ccccc2)cc1` (configuration not stated), the Potency result was “inactive”. With `O=C(OCC(=O)N1CCCCCC1)c1cccc(Cl)c1Cl` the entry was “inactive”; with `CC(C)C1CCN(C(=O)C2CCC(=O)N(C3CCCCCC3)C2)CC1` (configuration not stated), “inactive”; with `CCOCCCNCc1cc(Br)ccc1OCC`, “inactive”. `CCN(CC)CCCNC(=O)c1cn(C)c2ccc(S(=O)(=O)N(C)C3CCCCC3)cc2c1=O`: the Potency result was “inactive”. With `O=CNc1cc(-c2ccc(C(=O)N3CCOCC3)cc2)cn2c(-c3ccc(F)cc3)cnc12`, the Potency entry was “inactive”. The value for `COc1ccc(C(=O)O/N=C(\N)Cc2ccc(Cl)cc2Cl)cc1OC` was 8.91 µM (active). Regarding `O=C(NNC(=O)c1ccccc1O)c1ccccc1O`, the Potency is 5.01 µM (active). For the compound `CCCc1c(C(=O)O)cnn1-c1ccc(Cl)cc1`, the Potency result was “inactive”. With `CCOC(=O)[C@]12CCC=C1N(Cc1ccccc1)C(=O)[C@H](CC(=O)N1CCCC1)C2` the entry was “inactive”; with `CCSc1nsc(NC(=O)Nc2ccccc2OC)n1`, 11.2 µM (active). The value for `CCCn1c(C(O)c2cc(OC)ccc2OC)nc2ccccc21` (configuration not stated) was “inactive”. The value for `CCOC(=O)c1cc(-c2sc(NC(=O)c3ccccc3)nc2C)n(CCO)n1` was “inactive”; that for `CCCCn1nnnc1C(c1cccc(OC)c1OC)N1CCN(C/C=C/c2ccccc2)CC1` (configuration not stated) was “inactive”; that for `CCCC/C=C/c1cccc2nncn12` was “inactive”.

`CCCNC(=O)c1cc2c(c(-c3cccc(-c4ccc(C#N)cc4)c3)n1)[C@@H](CCO)N(C(=O)CC)C2`: the Potency entry was “inactive”. As to `O=C(NCc1cccnc1)c1cc(C2CCCCN2C(=O)CCc2ccccc2)on1` (configuration not stated), the Potency entry is “inactive”. The value for `CC(=O)OC[C@@H]1CN(Cc2ccccc2)C[C@H](n2cnc3c(NCc4ccco4)ncnc32)O1` was “inactive”; that for `CNC[C@H]1OCc2cnnn2CCCC(=O)N([C@H](C)CO)C[C@@H]1C` was “inactive”. With `Cc1nc(NC(=O)C2CCCCC2)sc1C` the figure was 8.91 µM (active); with `O=C(NCc1ccc2c(c1)CCN2C(=O)c1ccccc1)c1ccccc1`, “inactive”; with `COc1ccc(C(=O)NCC2CCCO2)cc1S(=O)(=O)NCc1ccc(Cl)cc1` (configuration not stated), “inactive”. The value for `CCCc1ccc(-c2csc(NC(=O)Cc3cccs3)n2)cc1` was “inactive”; that for `COc1cc(C)c(CN2CCN(C(=O)CCC(=O)c3ccc(C)s3)CC2)cc1OC` was “inactive”.

Turning to `Cc1[nH]c2ccccc2c1C(=O)CSCC(=O)O`, the Potency entry is “inactive”. For `O=C1[C@H]2[C@@H](c3ccc(C(F)(F)F)cc3)N[C@]3(CCCN(Cc4ccc(Br)cc4)C3=O)[C@H]2C(=O)N1Cc1ccccc1`, the Potency is 2.82 µM (active).

Regarding `CSC(=S)N/N=C/c1c[nH]c2ccccc12`, the Potency is 3.16 µM (active). As for `CC1CCCCN1C(=S)NCc1ccccc1` (configuration not stated), the Potency entry is “inactive”. For the compound `CC(C)CCOc1ccc(C(=O)Nc2cc(S(=O)(=O)N3CCOCC3)ccc2N2CCOCC2)cc1`, the Potency result is “inactive”. Turning to `Cc1ccc(OCCOc2cccc(/C=N/NC(N)=O)c2)cc1`, the Potency result is “inactive”.

On to `CSCCC(C(=O)NC(C)(C)C)n1c(-c2ccccc2)nc2ccccc21` (configuration not stated), for which the Potency result is “inactive”. For the compound `COc1ccc2c(c1)CCCO[C@]21O[C@H](CCO)C[C@H](O)[C@H]1O`, the Potency result is “inactive”. The value for `CC(C)c1cc(C(=O)N/N=C/C(Br)=C/c2ccccc2)n[nH]1` was 8.91 µM (active); that for `COc1cccc(CNc2nc3cc(-c4csc5ccccc45)sc3c(=O)n2C)c1` was “inactive”.

`O=C(NCc1ccccc1)C1c2ccccc2OCC(=O)N1C1CC1` (configuration not stated): the Potency entry is “inactive”.

In the case of `CCOC1=C2[C@@H](CN(S(=O)(=O)c3ccc(C)cc3)[C@H]2c2ccccc2F)[C@H]2C(=O)N(Cc3ccccc3)C(=O)[C@H]2C1`, the Potency entry was “inactive”. With `CCc1ccccc1NC(=O)CCOc1ccccc1` the entry was “inactive”; with `C[C@H]1CN([C@@H](C)CO)C(=O)CCCn2cc(nn2)CO[C@@H]1CN(C)C(=O)Nc1ccccc1`, “inactive”; with `N#Cc1ccc(-c2nc3c(Cl)cc(C(F)(F)F)cn3c2Cc2ccccc2C(F)(F)F)cc1`, “inactive”.

As to `COc1ccc(C/C(N)=N/OC(=O)c2ccco2)cc1OC`, the Potency entry was “inactive”.

With `COc1cc(Nc2nc(-c3ccc(OC)c(OC)c3)nc3ccccc23)cc(OC)c1`, the Potency is 11.2 µM (active). With `CCCS(=O)(=O)NC(=O)C1(C)CCCN(C(=O)c2cccs2)C1` (configuration not stated) the entry was “inactive”; with `CCc1noc(C)c1C(=O)OCC(=O)c1ccc(NC(=O)CC(C)C)cc1`, “inactive”.

Turning to `CCNC(=O)C1(C)CCN(Cc2ccc(C(=O)OCC)o2)C1` (configuration not stated), the Potency result is “inactive”.

With `CCc1cccc(C)c1N1C(=O)CN(Cc2ccccc2)C1=S`, the Potency is 5.62 µM (active). With `O=C(Nc1nnc([C@H]2C[C@H](O)[C@@H](CO)O2)s1)c1cccc(Cl)c1` the entry was “inactive”; with `CCc1c(C)nc2c(-c3ccccc3)c(C)nn2c1Nc1ccc(NC(C)=O)cc1`, 10 µM (active); with `CC(C)(C)c1ccc(C(=O)NNC(=O)Cc2ccccc2)cc1`, “inactive”.

Regarding `CCN(CC)S(=O)(=O)c1ccc(Cl)c(C(=O)NCCN2CCOCC2)c1`, the Potency result is “inactive”. In the case of `CCOC(=O)CSc1nc(N2CCOCC2)c2c(c1C#N)CC(C(C)C)OC2` (configuration not stated), the Potency is 2.24 µM (active).

`CC(C)Cn1cc(-c2cncc3nccn23)cn1`: the Potency entry is “inactive”.

With `COCCCN1C(=O)C(CC(=O)NCc2cccs2)CC(C(=O)N2CCOCC2)=C1C` (configuration not stated), the Potency entry was “inactive”. For the compound `COC(=O)Cc1ccc(OC2(C)CCN(Cc3ccc4c(c3)OCCO4)C2)cc1` (configuration not stated), the Potency result was “inactive”.

Source of the values: PubChem BioAssay AID624417 (National Center for Advancing Translational Sciences (NCATS), 2012).
